High-throughput results deposited in PubChem BioAssay by several laboratories.
MazEF act = activators of E. coli MazEF toxin-antitoxin RNase; P0AE70; FAM/BHQ RNA-DNA oligo cleavage fluorescence, 5 h; activation, % at 20 µM; 350,000 tested, 0.32% active; in the data active means activation above about 50%
Mtb bLac sens = beta-lactam sensitization of Mtb H37Rv; 330,000 tested, 0.27% active; M. tuberculosis H37Rv growth with meropenem, percent inhibition; AID 434955; inhibition, % at 25 µM; call rule not given here;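 further: growth measured after seven days incubation then overnight dye step; 0% = bacteria only wells and 100% = bacteria with antibiotic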
GDH-TPI inh = counter-screen for M. tuberculosis FBA inhibitors: GDH-TPI coupled enzymes; GDH-TPI coupled enzyme counterscreen, NADH absorbance; inhibition, % at 4.8 µM; 360,000 tested, 1.2% active; AID 588335;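 further: 0% = DMSO wells and 100% = wells lacking the enzyme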
Mtb FBA inh = inhibitors of M. tuberculosis fructose-bisphosphate aldolase; P9WQA3; purified M. tuberculosis FBA, fluorescence read-out; inhibition, % at 1 µM; 360,000 tested, 2.3% active; in the data active means inhibition above about 27%;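 further: 0% = vehicle and 100% = reference inhibitor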
Target sequence (P9WQA3 whole entry, looked up): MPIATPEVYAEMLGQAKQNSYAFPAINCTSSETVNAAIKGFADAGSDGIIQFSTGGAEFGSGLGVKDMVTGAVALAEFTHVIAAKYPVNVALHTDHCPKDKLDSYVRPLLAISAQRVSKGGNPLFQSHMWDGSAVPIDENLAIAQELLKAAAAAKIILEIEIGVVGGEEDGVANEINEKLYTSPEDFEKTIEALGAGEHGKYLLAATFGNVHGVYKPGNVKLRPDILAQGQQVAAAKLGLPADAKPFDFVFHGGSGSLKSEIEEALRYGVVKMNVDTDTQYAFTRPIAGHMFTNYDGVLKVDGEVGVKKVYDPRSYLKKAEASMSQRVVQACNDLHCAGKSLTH
CCHFV vOTU inh = CCHFV vOTU protease inhibition. 370,000 tested, 0.55% active. Pep-AMC fluorescence. AID 651958. inhibition, % at 11.5 µM; further: 0% = vehicle wells with enzyme and 100% = no enzyme wells
Active calls of the source: *. The list is not random: actives were taken first. Their share in the collection is about 4%. Unless noted, no stated cut-off is given here; in the data, active means inhibition above about 30%; inactive means the rest.

For CCOC(=O)c1c(NC(=S)Nc2ccccc2)sc2c1CCN(CC)C2 the results were MazEF act 51*, Mtb bLac sens -10, GDH-TPI inh -1, Mtb FBA inh 3 and CCHFV vOTU inh 4.
`Cc1cc2nc(-c3ccccc3O)[nH]c2cc1C` gave MazEF act 0, GDH-TPI inh 15, Mtb FBA inh 157* and CCHFV vOTU inh -50.
`COC(=O)[C@]12C[C@H](CC(=O)NCCc3ccccc3OC)C(=O)N(Cc3ccc(Cl)cc3Cl)C1=C[C@H](C(C)C)O[C@@H]2C1CC1` gave CCHFV vOTU inh 18.
`CC(C)(C)C(=O)/C=c1\[nH]c(=O)/c(=C\c2ccc(F)cc2)s1` gave MazEF act 4, Mtb bLac sens 98, GDH-TPI inh 20, Mtb FBA inh -3 and CCHFV vOTU inh 20.
Screening O=C(CCN1C(=O)S/C(=C\c2ccccc2)C1=O)NC1CCS(=O)(=O)C1 (centres undefined) returned MazEF act 6, Mtb bLac sens 0, GDH-TPI inh 36*, Mtb FBA inh -3 and CCHFV vOTU inh 14.
Screening COc1ccc(C)cc1-n1nnnc1SC/C(O)=C(\C#N)c1nc2ccccc2[nH]1 returned MazEF act 2, Mtb bLac sens -1, GDH-TPI inh 36*, Mtb FBA inh -3 and CCHFV vOTU inh 4.
For COc1ccc(-c2cn3ccccc3n2)cc1OC the results were MazEF act 0, Mtb bLac sens 21, GDH-TPI inh 6, Mtb FBA inh 159* and CCHFV vOTU inh -61.
Screening COC(=O)COc1cc(Br)c(/C=C2/SC(=O)N(CC(=O)N3CCCC3)C2=O)cc1OC returned MazEF act -2, Mtb bLac sens -5, GDH-TPI inh 29, Mtb FBA inh 0 and CCHFV vOTU inh -5.
COc1ccc2nc(Nc3nc(C)c(C(C)=O)s3)sc2c1 was read as MazEF act -9, Mtb bLac sens 30, GDH-TPI inh 4, Mtb FBA inh 0 and CCHFV vOTU inh 4.
For NC(=O)c1ncn([C@@H]2O[C@H](C(=O)N[C@H](Cc3c[nH]c4ccccc34)C(=O)O)[C@@H](O)[C@H]2O)n1 the results were CCHFV vOTU inh -2.
Cc1ccc(Cn2c(=N)c(C(=O)NCC3CCCO3)cc3c(=O)n4cccc(C)c4nc32)cc1 (centres undefined) was read as MazEF act 12, Mtb bLac sens 1, GDH-TPI inh 3, Mtb FBA inh active and CCHFV vOTU inh -286.
CC1=CC(=C2N=C(c3ccccc3)OC2=O)C=C(C)O1 was read as MazEF act 306*, Mtb bLac sens 7, GDH-TPI inh 2, Mtb FBA inh -11 and CCHFV vOTU inh -1.
For CN1C(=O)N(C)C(=O)C2(Cc3c(ccc4ccccc34)N(C)C2)C1=O the results were MazEF act 5, Mtb bLac sens -2, GDH-TPI inh 10, Mtb FBA inh -1 and CCHFV vOTU inh -1.
For Cc1ccc(C2CC(c3ccccc3)=NN2c2ccc(S(N)(=O)=O)cc2)cc1 (centres undefined) the results were GDH-TPI inh -2, Mtb FBA inh active and CCHFV vOTU inh -160.
For Oc1cccc(C=NNc2ccccn2)c1 the results were MazEF act 8, GDH-TPI inh 14, Mtb FBA inh -2 and CCHFV vOTU inh -4.
Cc1ccc(NC(=O)c2ccc(CS(=O)(=O)Cc3ccccc3C)o2)cc1C was read as CCHFV vOTU inh 3.
`CC(C)(C)c1ccc(-c2cn(C[C@H](Cc3ccccc3)n3c(=O)c4ccccc4n3Cc3ccno3)nn2)cc1` gave CCHFV vOTU inh 5.
N=c1c(C(=O)NCc2ccco2)cc2c(=O)n3ccccc3nc2n1CC1CCCO1 (centres undefined) was read as MazEF act -22, Mtb bLac sens -12, GDH-TPI inh 20, Mtb FBA inh active and CCHFV vOTU inh -32.
For Cc1c(OC(C(=O)O)c2ccccc2)ccc2c1oc(=O)c1ccccc12 (centres undefined) the results were MazEF act -14, Mtb bLac sens -6, GDH-TPI inh 24, Mtb FBA inh 139* and CCHFV vOTU inh -68.
`COc1ccc2c(C)c(C)c(=O)oc2c1OC` gave MazEF act 8, Mtb bLac sens 0, GDH-TPI inh -2, Mtb FBA inh 13 and CCHFV vOTU inh -3.
`Cc1ccccc1-n1nc(C)c(N=O)c1N` gave MazEF act 3, Mtb bLac sens -4, GDH-TPI inh 5, Mtb FBA inh 113* and CCHFV vOTU inh -3.
Screening Cc1ccc(Cn2c(=N)c(C(=O)NCc3ccco3)cc3c(=O)n4ccccc4nc32)cc1 returned MazEF act -13, Mtb bLac sens 0, GDH-TPI inh 12, Mtb FBA inh 52* and CCHFV vOTU inh -13.
Screening CN(C)CCCNC(=O)/C(=C\c1ccc(-c2cccc([N+](=O)[O-])c2)o1)NC(=O)c1ccccc1 returned MazEF act 18, Mtb bLac sens -3, GDH-TPI inh 35*, Mtb FBA inh -3 and CCHFV vOTU inh 4.
